# According to PubChem BioAssay AID504834 (National Center for Advancing Translational Sciences (NCATS), 2011):
# Out of some 320,000 compounds screened, about 22,000 (6.9%) were called active. Roughly 27% stayed inconclusive and do not appear here. This excerpt belongs to a sample that is enriched for actives. Values without a mark were called inactive. The call rests on the fitted dose curve; in most records, active means well fitted inhibition curve with a large enough effect; inconclusive means small, poorly fitted or top-dose-only effect, or another doubt; inactive means no such curve, though single readings can be large or run the other way.
# Assay: Primary qHTS for delayed death inhibitors of the malarial parasite plastid, 96 hour incubation
# Settings: P. falciparum luciferase reporter growth; series mostly up to 28.7 µM; activity change, negative = inhibition: at the top concentration
# Source text: The goal of this screen is to discover new antimalarial compounds that act by inhibiting the development of the apicoplast in the malarial parasite Plasmodium falciparum. The biochemical processes that make this organelle essential for erythrocytic stage parasites are not well understood. However, antibiotics such as azithromycin and tetracycline, which target the apicoplast translational machinery, have a potent antimalarial effect.
# We have developed a cell-based assay that measures parasite growth based on the expression of an integrated copy of a firefly luciferase reporter. To detect small molecules that cause this "delayed death" phenotype, erythrocytes infected with the luciferase-expressing parasites were incubated with compounds for either one or two generations, corresponding to 48 and 96 hours, respectively. Compounds that inhibit parasite growth in the second generation, but not the first, should be enriched in antimalarials that target the apicoplast. Growth inhibition is detected by a decrease in luciferase activity.
# Assay Provider: David Fidock and Eric Ekland, Columbia University
# Keywords: NIH Roadmap, MLPCN, MLI, MLSMR, qHTS, NCGC, qHTS, malaria, luciferase, viability
# Four microliters of infected erythrocytes (2% hematocrit, 0.05% parasitemia final concentration) in culture medium were dispensed and the plates incubated for 96 hours at 37 C in 5% CO2. Two microliters of luciferase detection reagent was added and luminescence was detected by a ViewLux (PerkinElmer) reader.
# On the % scale 0 is the no-effect control and ±100 the full control effect; potency means the concentration at half of the fitted maximal effect.
SMILES,"activity change, negative = inhibition [%]",Potency
Cc1ccc(C(=O)NCC(=O)OCC(=O)NC2CCCCCCC2)cc1,30.3,–
Cc1cccc(NC(=O)C(C)N2C(=O)C3C4CC(C(Br)C4Br)C3C2=O)c1 (stereo not given),104,–
CCC(C)n1[nH]c(=O)c2c(C)cc(C)nc21 (stereo not given),4.88,–
CCC(=O)Nc1ccc2c(c1)nc(CCN1CCN(c3ccccn3)CC1)n2C,-14.1,–
CCOC(=O)C1CCN(Cc2nnc(-c3cccc(Br)c3)o2)CC1,-17.5,–
O=C(O)c1[nH]c2ccccc2c1C(c1cccc(O)c1)c1c(C(=O)O)[nH]c2ccccc12,31.7,–
O=C(CN1CCN(S(=O)(=O)c2ccc(F)cc2)CC1)NC1CC1,-1.38,–
COc1cc2c(cc1OC)C(c1ccccc1Br)NC(=O)C2 (stereo not given),0,–
O=C(c1ccccc1)N1CCN(C(=O)c2cc3nc(-c4ccccc4)cc(C(F)(F)F)n3n2)CC1,-1.61,–
CCCCOC(=O)Nc1nnc(CC(=O)NCc2ccccc2)s1,-8.9,–
Cc1cc(C)c(SCCc2ccncc2)c(C)c1,–,10.4 µM (active)
O=C(CN1CCc2cc3c(cc2C1)OCCCO3)Nc1ccccc1,47.6,–
O=C(c1n[nH]c2c1CCC2)N1CCCC(Nc2cccc(F)c2)C1 (stereo not given),46.1,–
Cc1nn(Cc2ccccc2)c(C)c1NS(=O)(=O)c1ccccc1,–,10.4 µM (active)
Cc1ccc(CNC(=O)[C@@H](NC(=O)Cc2ccccc2)C(C)C)cc1,37.8,–
COc1cc(/C=C/C(=O)O)cc(S(=O)(=O)Nc2ccccc2C(=O)NCCc2ccccc2)c1OC,24.5,–
CN(CC(=O)Nc1ccc(Cl)cc1)C(=O)c1ccc(COc2ccccc2)cc1,7.05,–
O=C(NCCc1c[nH]c2ccccc12)c1cccc(Br)c1,38.4,–
O=S(=O)(Nc1ccccc1Br)c1cccs1,9.4,–
CCN1C(=O)c2cccc3c(S(=O)(=O)Nc4ccccc4O)ccc1c23,17.8,–
COc1ccccc1N1CCN(S(=O)(=O)c2ccc(Cl)cc2)CC1,-24.6,–
Cc1cc(F)ccc1S(=O)(=O)Nc1ccc(C(=O)N(C)Cc2ccco2)cc1,30,–

SMILES,"activity change, negative = inhibition [%]",Potency
CCOC(=O)c1ccc(S(=O)(=O)N(CCO)Cc2cc3cc(OC)c(OC)cc3[nH]c2=O)cc1,-9.56,–
Cc1c(C(=O)N2CCCc3ccccc32)sc2nc(-c3ccccc3)cn12,-10.5,–
C1=C(CCNc2ncnc3c2cnn3-c2ccccc2)CCCC1,–,0.104 µM (active)
Cn1c(-c2ccc(F)cc2)cc2onc(-c3ccccc3Cl)c2c1=O,69.3,–
O=C(O)/C=C/c1ccc(OCCCF)cc1,18,–
O=C(c1cc(=O)c2ccccc2o1)N1CCN(c2ccccc2)CC1,-6.9,–
N#Cc1cc([N+](=O)[O-])ccc1NCC1CCCO1 (stereo not given),-0.513,–
COc1ccc(/C=N/NC(=O)C2CC2)c(OC)c1OC,103,–
COc1ccc(N2C(=O)CCC(C(=O)N(C)C3CCCCC3)C2c2ccc(OC)c(OC)c2)cc1 (stereo not given),-2.32,–
CCC1(c2ccccc2)NC(=O)N(CC(=O)Nc2ccccc2C(=O)NC2CCCC2)C1=O (stereo not given),-8.21,–
COc1ccc(C(=O)NC(=S)NC2CCCCC2)cc1,-0.349,–
Cc1ccc(OCCOCCOc2ccc(Br)cc2/C=N\NC(=O)c2ccncc2)cc1,–,5.22 µM (active)
COc1ccc(CNS(=O)(=O)c2cc(-c3cc(C)no3)ccc2C(C)C)cc1,21.3,–
CN(CC1CCCO1)S(=O)(=O)c1ccc(C(=O)Nc2ccc(F)cc2)cc1 (stereo not given),-8.74,–
O=C(NC1Cc2ccccc2C1)c1cc(COc2cccc(C(F)(F)F)c2)on1,-18.1,–
Cc1ccc2c(c1)N(CC(=O)NCCc1ccc(Cl)cc1)C(=O)c1cccnc1O2,–,10.4 µM (active)
CNC(=O)CSc1nnnn1-c1ccc(C)cc1C,43.2,–
COc1cccc(N2C(=O)CC(N3CCN(S(=O)(=O)c4ccccc4)CC3)C2=O)c1 (stereo not given),-19.2,–
Cc1ccccc1OCc1nnc(SCC(=O)N2c3ccccc3Sc3ccc(Cl)cc32)o1,–,13.1 µM (active)
O=C(CSc1ccc(C(F)(F)F)cc1[N+](=O)[O-])NCCOc1ccccc1,–,13.1 µM (active)
N#Cc1nc(-c2cccc3ccccc23)oc1N,18.9,–
CCCOc1ccc(NC(=O)CC2C(=O)N(C)C(=S)N2Cc2ccc3c(c2)OCO3)cc1 (stereo not given),–,0.329 µM (active)

SMILES,"activity change, negative = inhibition [%]",Potency
COc1ccc(C(=O)Nc2cc(C)c(NC(=O)c3ccccc3OC)cn2)cc1,-9.94,–
O=C(/C=C/c1ccccc1)N/C(=C/c1ccccc1)C(=O)Nc1ccccc1O,42.9,–
O=C(Nc1cccc(-c2cccc(Cl)c2)c1)C1CCN(C2CCC2)CC1,–,10.4 µM (active)
O=C(O)c1ccc(-n2nc(-c3ccccc3)c3ccccc3c2=O)cc1,24.2,–
O=C1c2cccc3cccc(c23)C(=O)N1CCCCCc1n[nH]c(=S)o1,21.4,–
Cn1c(CCC(=O)Nc2ccccc2F)nnc1SCC(=O)Nc1ccccc1Cl,-47.3,–
CCCCNC(=S)N/N=C1\CCCCc2ccccc21,–,9.28 µM (active)
COc1ccc(NC(=O)CCN2CCCC2)c(OC)c1,-23.8,–
O=C(c1cc(COc2c(F)cccc2F)on1)N1CCSCC1,289,–
O=C(O[C@H]1[C@H](Cc2ccccc2)NS(=O)(=O)[C@H]2C[C@@H]3C=C[C@]12O3)c1ccc([N+](=O)[O-])cc1,-23.9,–
COc1ccc(C/C(C)=N/NC(=O)c2ccncc2)cc1,13.4,–
COc1ccc(-n2nc(C(=O)NCC(=O)N3CCCCCC3)c3ccccc3c2=O)cc1Cl,–,2.33 µM (active)
CC1(OC(=O)CCc2ccccc2)C(=O)C=C2C=C(c3ccc(C#N)cc3)N(CCc3ccccn3)C=C2C1=O (stereo not given),–,13.1 µM (active)
Cc1ccc(S(=O)(=O)N2CCOCC2)cc1C(=O)Nc1ccccc1N1CCCC1,-12.8,–
Cc1ccc(S(=O)(=O)N(C)C)cc1NC(=O)C(C)OC(=O)c1ccc2ccccc2n1 (stereo not given),4.57,–
Nc1nc(NCC(=O)O)nc(N2CCCCCC2)c1[N+](=O)[O-],20.6,–
COC(=O)C1=C(O)/C(=C/c2ccc(OCC(=O)Nc3ccccc3)cc2)N=C1C,6.94,–
CCC(C)NC(=O)CSC1=Nc2ccccc2C2=NC(CCC(=O)NCc3ccco3)C(=O)N12 (stereo not given),12,–
Cc1ccccc1C(=O)N1CCC(C(=O)Oc2ccc(C#N)cc2)CC1,83.9,–
CCOC(=O)C1CCN(C(=O)Nc2cccc(OC)c2)CC1,8.91,–
CC(CCc1ccccc1)NC(=O)COC(=O)c1ccc(F)cc1 (stereo not given),-9.38,–
